Compound activity: PubChem BioAssay, The Scripps Research Institute Molecular Screening Center
CHO-K1 Ca PAM: nonselective activator or artifact in parental CHO-K1 calcium assay. AID 602247. ATP EC20, Fluo-8 calcium fluorescence; 0% at ATP EC20, 100% at ATP max. actives 0.02% (n = 360,000). activation, % at 3 µM;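 active = activation above the run cutoff, the mean activation of all test compounds plus 3 SD, cut at about 40% in these data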;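 also: peak over basal fluorescence ratio in a 140 s read after ATP addition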
CHRM1 agonist: agonists of human M1 muscarinic receptor; P11229; CHO-K1 hM1, Fluo-8 calcium fluorescence, agonist mode; 0% DMSO, 100% acetylcholine EC100; actives 0.33% (n = 360,000); AID 588814; activation, % at 3 µM;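 active = activation above the run's mean compound activation plus 3 SD, cut at about 16% in these data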;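 also: peak over basal fluorescence ratio within a 140 s kinetic read after compound addition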
Target sequence (P11229 whole entry, looked up): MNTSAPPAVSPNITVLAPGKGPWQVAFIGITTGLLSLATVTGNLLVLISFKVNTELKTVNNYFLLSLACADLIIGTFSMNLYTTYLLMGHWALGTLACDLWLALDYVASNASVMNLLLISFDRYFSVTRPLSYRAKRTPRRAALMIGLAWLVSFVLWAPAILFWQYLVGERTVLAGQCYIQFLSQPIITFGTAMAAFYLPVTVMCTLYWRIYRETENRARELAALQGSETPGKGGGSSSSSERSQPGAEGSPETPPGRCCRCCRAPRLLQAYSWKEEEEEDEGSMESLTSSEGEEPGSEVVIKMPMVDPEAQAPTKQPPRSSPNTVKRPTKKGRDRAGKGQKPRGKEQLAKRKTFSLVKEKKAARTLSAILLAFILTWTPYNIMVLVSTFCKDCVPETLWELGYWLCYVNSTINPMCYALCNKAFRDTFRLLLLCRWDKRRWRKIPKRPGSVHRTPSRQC
CHO-K1 Ca ag: M1 agonist counterscreen hit in parental CHO-K1 cells; Fluo-8 calcium fluorescence; scaled to maximal ATP response, vehicle zero; activation, % at 3 µM; actives 0.48% (n = 360,000); in the data active = activation above about 15%;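 also: untransfected CHO-K1 host cells lacking M1 receptor as counterscreen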
M1 antag: blocks human M1 muscarinic receptor | P11229 | CHO-K1 hM1, Fluo-8 calcium fluorescence, ACh EC80 antagonist | inhibition, % at 3 µM | actives 1.3% (n = 360,000) | AID 588852;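 active = percent inhibition above its own plate's cutoff, namely the mean of that plate's compound wells plus 3 SD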;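 also: peak over basal fluorescence ratio during 140 s after agonist addition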
CHO-K1 Ca antag: counter-screen for M1 antagonists: effect in parental CHO-K1 cells. ATP-induced calcium, Fluo-8 fluorescence. actives 0.6% (n = 360,000). inhibition, % at 3 µM;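 active = inhibition above a per-plate cutoff, the plate's mean sample inhibition plus 3 SD, cut at about 24% in these data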
M1 PAM: human CHRM1 positive allosteric modulation; activation, % at 3 µM; actives 0.088% (n = 360,000); AID 588819; CHO-K1 hM1, Fluo-8 calcium fluorescence, ACh EC20; 0% = ACh EC20, 100% = maximal ACh; in the data active = activation above about 19%, passing the limit was not always enough
Of the large screens only hits and unclear results are named; the others gave an inactive call. An excerpt weighted towards active compounds, which were near 2.3% of everything screened.

O=C(Nc1ccc(S(=O)(=O)N2CCCC2)cc1)C1CCN(S(=O)(=O)c2ccc(F)cc2)CC1	CHRM1 agonist 17
COC(=O)c1cc(S(=O)(=O)N2CCCC2=O)c(Cl)cc1Cl	none
O=C(CNC(=O)c1ccccc1)OC1CCCCC1	none
O=C(NCc1ccccc1)c1noc2c1CCCCC2	none
CSc1nc2sc3c(c2c(=O)n1C1CCCCC1)CCN(C)C3	M1 antag 29
CCN1CCN(c2ncnc3c2cnn3-c2ccccc2)CC1	none
Cc1ccc(/C=C(\C#N)C(=O)NC(C)c2ccccc2)o1 (centres undefined)	none
CCN1CCN(c2ccc(S(=O)(=O)N3CCCC3)cn2)CC1	M1 antag 36
CCCOC(=O)c1ccc(OCC(O)Cn2c(C)nc3ccccc32)cc1 (centres undefined)	M1 antag 40.2
CCC(=O)NCCc1nc2cc(NC(=O)Nc3ccccc3)ccc2n1C	none
O=C(COc1c(F)c(F)cc(F)c1F)NC(=O)NC1CCCC1	M1 antag 31
Cc1cc(=O)n2nc(N3CCCC(C(=O)N4CCc5ccccc54)C3)sc2n1 (centres undefined)	M1 antag 96.7
OC(c1cc(-c2cccc(Cl)c2)nc2ccccc12)C1CCCCN1 (centres undefined)	CHO-K1 Ca ag 26.7
O=S(=O)(c1ccc(Cl)cc1)c1snnc1-c1ccccc1	M1 antag 37.4
Cc1coc2cc3oc(=O)c(CCC(=O)NC4CC4)c(C)c3cc12	M1 antag 31, CHO-K1 Ca antag 28
Cc1ccccc1OCCCN1C(=O)C(=O)c2cccc(C)c21	CHRM1 agonist 22
O=C1CCC(C2CCc3cc(O)ccc3C2)C1 (centres undefined)	none
CCc1ccc2c(c1)C(c1ccc([N+](=O)[O-])cc1)=NNC(c1ccc(C)cc1)=N2	CHO-K1 Ca ag 18
O=C(/C(=C/c1ccc(Cl)cc1)c1nc2ccccc2[nH]1)c1ccccc1	M1 antag 94
CN(C)/C=N/NC(=O)c1ccc(Cl)cc1	none
COc1ccc(-c2c[n+](CC(=O)OC3CC(C)CCC3C(C)C)c3n2CCC3)cc1 (centres undefined)	M1 antag 91
Cc1ccc(N=C2S/C(=C\c3cn(CC(=O)O)c4ccccc34)C(=O)N2C)cc1	none
CC[C@]1(C(=O)OC)[C@H]2C(=O)N(C)C(=O)[C@H]2[C@H]2CN(C)C(=NC3CCCCC3)N21	none
Cc1ccc(C(C)C)c2c1C(c1ccc3c(c1)OCO3)CC(=O)O2 (centres undefined)	CHRM1 agonist 21
CCCn1c(SCC(=O)NC(C)(C)C)nnc1C(C)C	none
CC(C)CN1C(=S)SC(C)(C)C1n1oc(=O)n(-c2ccccc2)c1=O (centres undefined)	none
Cc1cc(=O)n2nc(N3CCCC(C(=O)N4CCOCC4)C3)sc2n1 (centres undefined)	none
COc1ccc(-n2ncc3c(N4CCN(Cc5ccccc5)CC4)ncnc32)cc1	M1 antag 23
O=C(OCCN1CCCC1)C1(c2ccccc2)CCCC1	M1 antag 99
COC(=O)CCCn1cc(CN2CC(N3CCN(Cc4cccc(C)c4)CC3)CS2(=O)=O)nn1 (centres undefined)	none (no result: CHRM1 agonist, M1 antag, M1 PAM)
CC1=C(Sc2ccccn2)C(=O)NC(C)(C)C1	CHO-K1 Ca antag 26.8
CC(=O)c1ccc(S(=O)(=O)N2CCN(c3nc(-c4cccnc4)nc4ccccc34)CC2)cc1	M1 antag 76.2
Cc1cccc(N2CCN(C(=O)c3ccc(-n4cncn4)c([N+](=O)[O-])c3)CC2)c1C	none
CC1=CC(C)(C)N(C(=O)c2ccccc2)c2ccc(C)cc21	CHRM1 agonist 27.7
Cc1ccc(NC(=O)c2ccccc2NS(=O)(=O)c2ccc(Cl)s2)cc1	CHO-K1 Ca antag 24.7
O=C(Nc1ccncc1)c1ccccc1F	none
CC[C@H](C)[C@H]1CNC(=O)C(=O)N1CC1CCN(CC2CCC(C)CC2)CC1 (some centres undefined)	none
Cc1ccc(-n2nc(C(=O)c3ccccc3)n3c(=O)cc(-c4ccccc4)nc23)cc1	M1 antag 37
Cc1ccccc1C(=NCCCN(C)C)c1ccccc1C	M1 antag 77
